{"source": "the supplement of paper PMC3334620", "note": "The full ranking holds about 33,000 sequences; the median of “E-score (-0.5 to 0.5)” is about -0.021, and the highest 2% start at about 0.32. What follows is part of a selection rich in the highest values, with near analogues and random picks from the rest."}
{"target": "T1, Zap1 (UniProt P47043)", "T1 sequence": "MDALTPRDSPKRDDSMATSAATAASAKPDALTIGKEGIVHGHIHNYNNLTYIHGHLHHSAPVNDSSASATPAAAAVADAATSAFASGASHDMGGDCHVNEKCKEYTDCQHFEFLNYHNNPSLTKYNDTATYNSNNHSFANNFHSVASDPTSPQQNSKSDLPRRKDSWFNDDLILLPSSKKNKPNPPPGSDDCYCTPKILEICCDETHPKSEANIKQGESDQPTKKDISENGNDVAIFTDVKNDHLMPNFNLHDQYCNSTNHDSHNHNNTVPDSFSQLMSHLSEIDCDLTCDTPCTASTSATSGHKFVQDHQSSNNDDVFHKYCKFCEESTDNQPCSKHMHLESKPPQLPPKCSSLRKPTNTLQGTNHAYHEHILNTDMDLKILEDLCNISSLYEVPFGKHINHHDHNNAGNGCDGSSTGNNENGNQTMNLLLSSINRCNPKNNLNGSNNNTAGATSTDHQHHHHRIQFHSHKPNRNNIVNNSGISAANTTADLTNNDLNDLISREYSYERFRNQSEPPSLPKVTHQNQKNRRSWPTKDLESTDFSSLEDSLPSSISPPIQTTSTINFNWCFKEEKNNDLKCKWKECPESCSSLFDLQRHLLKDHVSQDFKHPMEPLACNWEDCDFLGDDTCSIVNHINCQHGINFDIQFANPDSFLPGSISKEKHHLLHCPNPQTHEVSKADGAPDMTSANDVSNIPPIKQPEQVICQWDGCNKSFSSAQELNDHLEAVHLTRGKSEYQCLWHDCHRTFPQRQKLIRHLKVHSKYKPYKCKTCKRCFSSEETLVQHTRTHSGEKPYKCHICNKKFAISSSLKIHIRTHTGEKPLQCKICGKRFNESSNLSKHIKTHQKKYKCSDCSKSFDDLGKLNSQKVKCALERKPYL", "experiment": "PBM E-score (8-mer binding enrichment) (E-score (-0.5 to 0.5)); higher = stronger / more preferred TF binding", "conditions": "protein concentration: 200 nM; construct: GST-full length", "method_in_brief": "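Yeast transcription factors carrying a GST tag, as full-length proteins or DNA-binding domains, were produced by PURExpress in vitro transcription/translation. About 100-200 nM protein was applied to universal all-10-mer Agilent arrays, double-stranded by primer extension on fresh or once-stripped slides. Bound protein was detected with fluorescent anti-GST, and scans were normalised with masliner. The Universal PBM Analysis Suite gave each ungapped eight-base word, pooled with its reverse complement, an E-score, a modified Wilcoxon-Mann-Whitney statistic.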"}
{"sequence": "AGGGTACG", "PBM E-score": 0.296}
{"sequence": "TGGTCACA", "PBM E-score": 0.231}
{"sequence": "AATGGTTG", "PBM E-score": 0.254}
{"sequence": "AATAACAC", "PBM E-score": 0.107}
{"sequence": "TCTACACA", "PBM E-score": 0.0487}
{"sequence": "ATAACCCA", "PBM E-score": 0.472}
{"sequence": "AAACTTCT", "PBM E-score": 0.0376}
{"sequence": "GCAACCAC", "PBM E-score": 0.269}
{"sequence": "AACCCTTC", "PBM E-score": 0.424}
{"sequence": "ACGGTAAG", "PBM E-score": 0.016}
{"sequence": "ACCTCGTC", "PBM E-score": 0.0929}
{"sequence": "GTAAAGGA", "PBM E-score": -0.0539}
{"sequence": "CTCCTGTA", "PBM E-score": -0.0674}
{"sequence": "CAACCCCG", "PBM E-score": 0.211}
{"sequence": "CTCCTTTC", "PBM E-score": -0.0488}
{"sequence": "CAAAGGTG", "PBM E-score": 0.0139}
{"sequence": "AGGGTATA", "PBM E-score": 0.407}
{"sequence": "CTTAGAGA", "PBM E-score": -0.0526}
{"sequence": "AACTGGCG", "PBM E-score": -0.0757}
{"sequence": "GATGGCAA", "PBM E-score": -0.0776}
{"sequence": "AAGGTCTG", "PBM E-score": 0.15}
{"sequence": "AGTGACCA", "PBM E-score": 0.247}
{"sequence": "AAGCCTGC", "PBM E-score": -0.182}
{"sequence": "GGAACCAA", "PBM E-score": 0.159}
{"sequence": "GGAGGCAA", "PBM E-score": -0.188}
{"sequence": "CCCTTAAC", "PBM E-score": 0.0959}
{"sequence": "ACAAAGGC", "PBM E-score": 0.0392}
{"sequence": "CCCCGGTA", "PBM E-score": 0.153}
{"sequence": "AGGGGTTC", "PBM E-score": 0.173}
{"sequence": "CCGGTTAG", "PBM E-score": 0.159}
{"sequence": "CAAAGTGC", "PBM E-score": -0.0833}
{"sequence": "GGGTAACC", "PBM E-score": 0.46}
{"sequence": "GCATCCAA", "PBM E-score": -0.203}
{"sequence": "GGCTCAAA", "PBM E-score": -0.176}
{"sequence": "ACCTTGGC", "PBM E-score": 0.106}
{"sequence": "ACAGCGAC", "PBM E-score": -0.152}
{"sequence": "CTGGTTAA", "PBM E-score": 0.225}
{"sequence": "TAGCAAAA", "PBM E-score": 0.0555}
{"sequence": "AATAACGG", "PBM E-score": 0.169}
{"sequence": "GCAAGGTA", "PBM E-score": 0.265}
{"sequence": "CATAAACG", "PBM E-score": 0.0839}
{"sequence": "AAAGGTAC", "PBM E-score": 0.426}
{"sequence": "AACCCCTT", "PBM E-score": 0.38}
{"sequence": "ATAACCAT", "PBM E-score": 0.457}
{"sequence": "ATTTTTTC", "PBM E-score": 0.0779}
{"sequence": "AGCTCGAG", "PBM E-score": -0.0098}
{"sequence": "AATATCCT", "PBM E-score": 0.00302}
{"sequence": "GTTATTTA", "PBM E-score": 0.325}
{"sequence": "AACCCTAA", "PBM E-score": 0.452}
{"sequence": "GTTGCCGA", "PBM E-score": -0.0812}
{"sequence": "TACAACAA", "PBM E-score": 0.276}
{"sequence": "ACCCCTGC", "PBM E-score": 0.167}
{"sequence": "ACGTAACC", "PBM E-score": 0.411}
{"sequence": "GAGCGCCA", "PBM E-score": -0.291}
{"sequence": "AAATGGAG", "PBM E-score": -0.132}
{"sequence": "ATAACAGC", "PBM E-score": -0.0193}
{"sequence": "GGGTTGCA", "PBM E-score": 0.352}
{"sequence": "TATGACCA", "PBM E-score": 0.288}
{"sequence": "ACCGGTTA", "PBM E-score": 0.372}
{"sequence": "ACCTTTTG", "PBM E-score": 0.364}
{"sequence": "CCAGGTAC", "PBM E-score": 0.17}
{"sequence": "AACAACCG", "PBM E-score": 0.1}
{"sequence": "CGTTTGGA", "PBM E-score": 0.0241}
{"sequence": "AGGTAGTA", "PBM E-score": 0.337}
{"sequence": "CATCTTTC", "PBM E-score": -0.0278}
{"sequence": "ATACCCTA", "PBM E-score": 0.459}
{"sequence": "TGGGTACA", "PBM E-score": 0.174}
{"sequence": "CGGTCACC", "PBM E-score": 0.276}
{"sequence": "AGGGTGGC", "PBM E-score": 0.293}
{"sequence": "AAGTATGT", "PBM E-score": -0.00136}
{"sequence": "TGGTTACA", "PBM E-score": 0.395}
{"sequence": "AGGCTTTG", "PBM E-score": -0.027}
{"sequence": "CCCCAGTA", "PBM E-score": -0.0431}
{"sequence": "AAACGTAG", "PBM E-score": -0.0378}
{"sequence": "GCCTTACC", "PBM E-score": 0.0234}
{"sequence": "AGTCTTAT", "PBM E-score": -0.115}
{"sequence": "GCCTTTTA", "PBM E-score": 0.0912}
{"sequence": "CCCGGTTA", "PBM E-score": 0.25}
{"sequence": "CAGGTTAA", "PBM E-score": 0.325}
{"sequence": "ATACGGCA", "PBM E-score": 0.0784}
{"sequence": "ACATCCAA", "PBM E-score": -0.00617}
{"sequence": "TCGTACCA", "PBM E-score": 0.149}
{"sequence": "ATGAGCGG", "PBM E-score": -0.167}
{"sequence": "ACGGTCAG", "PBM E-score": 0.0381}
{"sequence": "TACCGATA", "PBM E-score": 0.102}
{"sequence": "AGGTAATA", "PBM E-score": 0.263}
